This passage reports inhibition results from ChEMBL document CHEMBL1961873, “Compounds: GSK PKIS; Assays: Nanosyn kinase panel” (2012).

Test [1] has as its target T1, Serine/threonine-protein kinase Nek9 (Homo sapiens) (UniProt Q8TD19).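 Note: each value is a mean percent inhibition of NEK9.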
T1 sequence (whole entry): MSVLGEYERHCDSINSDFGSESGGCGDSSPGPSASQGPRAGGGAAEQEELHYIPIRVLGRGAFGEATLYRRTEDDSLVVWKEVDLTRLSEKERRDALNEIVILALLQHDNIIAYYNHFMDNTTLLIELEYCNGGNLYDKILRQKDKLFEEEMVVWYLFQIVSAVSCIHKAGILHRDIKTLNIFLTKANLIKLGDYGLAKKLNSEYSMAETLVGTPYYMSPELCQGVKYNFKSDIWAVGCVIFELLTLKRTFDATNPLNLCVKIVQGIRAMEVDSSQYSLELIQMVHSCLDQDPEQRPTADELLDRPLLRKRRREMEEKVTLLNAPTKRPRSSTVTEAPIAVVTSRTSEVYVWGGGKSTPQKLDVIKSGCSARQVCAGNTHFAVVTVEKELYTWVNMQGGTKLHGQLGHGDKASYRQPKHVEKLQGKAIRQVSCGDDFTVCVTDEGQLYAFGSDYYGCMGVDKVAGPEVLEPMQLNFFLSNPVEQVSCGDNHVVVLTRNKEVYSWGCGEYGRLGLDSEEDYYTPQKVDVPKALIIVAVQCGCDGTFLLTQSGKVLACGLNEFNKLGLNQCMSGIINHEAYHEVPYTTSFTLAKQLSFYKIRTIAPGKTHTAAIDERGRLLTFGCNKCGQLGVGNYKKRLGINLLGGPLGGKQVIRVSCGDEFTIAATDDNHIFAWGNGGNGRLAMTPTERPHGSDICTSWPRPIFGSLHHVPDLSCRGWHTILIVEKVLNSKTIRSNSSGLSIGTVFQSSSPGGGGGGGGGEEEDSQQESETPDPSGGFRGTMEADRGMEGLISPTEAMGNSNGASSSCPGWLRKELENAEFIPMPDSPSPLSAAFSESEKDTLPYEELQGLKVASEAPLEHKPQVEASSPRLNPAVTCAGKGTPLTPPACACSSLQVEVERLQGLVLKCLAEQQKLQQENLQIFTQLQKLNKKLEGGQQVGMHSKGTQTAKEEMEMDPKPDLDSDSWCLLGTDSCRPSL
As to conditions: at 1 µM.

In test [2] the target is Serine/threonine-protein kinase PLK1 (Homo sapiens) (UniProt P53350). The conditions noted are these: at 0.1 µM.
Test [3] shares this target. As to conditions: at 1 µM.
The target of test [4] is T2, Dual specificity protein kinase TTK (Homo sapiens) (UniProt P33981).
T2 sequence (whole entry): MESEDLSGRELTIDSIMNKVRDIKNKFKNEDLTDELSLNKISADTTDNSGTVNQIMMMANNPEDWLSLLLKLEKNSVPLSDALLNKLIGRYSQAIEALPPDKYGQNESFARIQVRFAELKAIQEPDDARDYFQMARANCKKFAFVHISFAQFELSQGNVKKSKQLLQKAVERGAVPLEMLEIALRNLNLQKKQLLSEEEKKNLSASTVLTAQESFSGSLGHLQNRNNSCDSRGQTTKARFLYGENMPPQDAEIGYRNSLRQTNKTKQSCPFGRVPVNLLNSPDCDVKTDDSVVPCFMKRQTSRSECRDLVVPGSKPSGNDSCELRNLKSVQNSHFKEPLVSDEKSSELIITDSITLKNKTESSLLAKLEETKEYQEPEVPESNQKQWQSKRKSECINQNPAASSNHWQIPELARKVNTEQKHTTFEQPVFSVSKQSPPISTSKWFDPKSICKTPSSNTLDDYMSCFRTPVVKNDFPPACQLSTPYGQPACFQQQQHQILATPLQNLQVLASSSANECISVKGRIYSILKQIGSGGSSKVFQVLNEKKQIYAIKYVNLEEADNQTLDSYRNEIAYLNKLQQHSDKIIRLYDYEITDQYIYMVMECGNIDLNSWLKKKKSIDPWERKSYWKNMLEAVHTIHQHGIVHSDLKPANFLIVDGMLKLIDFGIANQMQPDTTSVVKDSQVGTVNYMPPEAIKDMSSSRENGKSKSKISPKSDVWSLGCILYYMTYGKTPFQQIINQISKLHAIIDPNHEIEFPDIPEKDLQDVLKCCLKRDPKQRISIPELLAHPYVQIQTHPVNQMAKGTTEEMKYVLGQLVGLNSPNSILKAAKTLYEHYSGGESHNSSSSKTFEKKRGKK
As to conditions: at 0.1 µM.

For test [5], the system named is T3, Receptor-type tyrosine-protein kinase FLT3 (Homo sapiens), P36888 [D835Y].
T3 sequence (whole entry): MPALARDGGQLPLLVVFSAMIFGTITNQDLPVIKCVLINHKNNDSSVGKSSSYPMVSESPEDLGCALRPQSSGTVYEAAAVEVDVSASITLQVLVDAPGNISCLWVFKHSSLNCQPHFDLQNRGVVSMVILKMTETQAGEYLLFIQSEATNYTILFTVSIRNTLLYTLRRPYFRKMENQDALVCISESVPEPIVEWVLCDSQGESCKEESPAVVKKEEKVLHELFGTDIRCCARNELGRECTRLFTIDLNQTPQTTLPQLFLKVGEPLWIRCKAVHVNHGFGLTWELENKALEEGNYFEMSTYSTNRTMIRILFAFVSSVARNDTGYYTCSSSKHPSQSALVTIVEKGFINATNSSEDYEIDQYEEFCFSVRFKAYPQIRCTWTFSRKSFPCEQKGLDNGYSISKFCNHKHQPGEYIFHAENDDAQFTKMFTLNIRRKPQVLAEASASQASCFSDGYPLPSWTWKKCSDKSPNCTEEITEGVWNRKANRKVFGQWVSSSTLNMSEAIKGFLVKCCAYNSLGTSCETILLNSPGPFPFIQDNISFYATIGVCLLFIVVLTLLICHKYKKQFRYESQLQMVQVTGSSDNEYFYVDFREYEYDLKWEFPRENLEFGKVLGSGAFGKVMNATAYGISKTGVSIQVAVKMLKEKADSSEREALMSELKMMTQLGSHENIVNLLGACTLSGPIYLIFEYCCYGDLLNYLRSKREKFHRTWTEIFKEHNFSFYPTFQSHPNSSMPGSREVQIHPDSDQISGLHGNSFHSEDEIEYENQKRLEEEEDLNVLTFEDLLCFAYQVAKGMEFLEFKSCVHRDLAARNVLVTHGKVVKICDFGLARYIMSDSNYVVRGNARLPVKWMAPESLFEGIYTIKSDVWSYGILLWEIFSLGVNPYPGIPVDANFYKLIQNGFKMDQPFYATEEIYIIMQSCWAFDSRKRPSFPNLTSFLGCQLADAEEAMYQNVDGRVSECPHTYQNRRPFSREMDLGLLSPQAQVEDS
As to conditions: at 1 µM.

Test [6] deals with Vascular endothelial growth factor receptor 3 (Homo sapiens) (UniProt P35916). The conditions noted are these: at 0.1 µM.
Test [7] shares this target. As to conditions: at 1 µM.
For test [8], the target named is Macrophage colony-stimulating factor 1 receptor (Homo sapiens) (UniProt P07333). The conditions noted are these: at 0.1 µM.
Test [9] shares this target. The conditions noted are these: at 1 µM.
The target of test [10] is Tyrosine-protein kinase Fyn (Homo sapiens) (UniProt P06241). As to conditions: at 0.1 µM.
Test [11] has the same target. The conditions noted are these: at 1 µM.
Test [12] has as its target Tyrosine-protein kinase HCK (Homo sapiens) (UniProt P08631). As to conditions: at 0.1 µM.
The target is the same in test [13]. As to conditions: at 1 µM.
Test [14] deals with Insulin-like growth factor 1 receptor (Homo sapiens) (UniProt P08069). As to conditions: at 0.1 µM.
Test [15] has the same target. The conditions noted are these: at 1 µM.
The target in test [16] is Insulin receptor (Homo sapiens) (UniProt P06213). As to conditions: at 0.1 µM.
The target is the same in test [17]. The conditions noted are these: at 1 µM.
Test [18] addresses Insulin receptor-related protein (Homo sapiens) (UniProt P14616). As to conditions: at 0.1 µM.
For test [19] the target is unchanged. The conditions noted are these: at 1 µM.
The target of test [20] is T4, Tyrosine-protein kinase ITK/TSK (Homo sapiens) (UniProt Q08881).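 Note: mean percent inhibition of ITK from the GSK PKIS screen.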
T4 sequence (whole entry): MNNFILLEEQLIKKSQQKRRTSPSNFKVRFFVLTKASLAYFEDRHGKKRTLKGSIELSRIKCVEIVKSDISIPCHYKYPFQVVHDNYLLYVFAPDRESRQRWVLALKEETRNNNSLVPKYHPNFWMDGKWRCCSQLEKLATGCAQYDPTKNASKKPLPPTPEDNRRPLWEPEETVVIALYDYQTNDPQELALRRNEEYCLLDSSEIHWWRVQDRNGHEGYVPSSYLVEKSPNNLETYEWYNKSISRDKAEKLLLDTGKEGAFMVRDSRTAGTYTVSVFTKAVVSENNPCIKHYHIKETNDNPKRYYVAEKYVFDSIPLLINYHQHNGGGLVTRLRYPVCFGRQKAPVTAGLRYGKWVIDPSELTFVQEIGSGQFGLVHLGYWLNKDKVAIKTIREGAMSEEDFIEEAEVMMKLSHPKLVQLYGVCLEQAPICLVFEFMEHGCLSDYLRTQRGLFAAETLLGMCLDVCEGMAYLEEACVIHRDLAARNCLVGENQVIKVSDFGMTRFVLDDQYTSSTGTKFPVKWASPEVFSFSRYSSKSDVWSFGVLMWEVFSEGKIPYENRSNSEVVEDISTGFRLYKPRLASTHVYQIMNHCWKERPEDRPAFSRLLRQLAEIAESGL
The conditions noted are these: at 0.1 µM.

Chain of Vascular endothelial growth factor receptor 3 (Homo sapiens) (P35916 whole entry): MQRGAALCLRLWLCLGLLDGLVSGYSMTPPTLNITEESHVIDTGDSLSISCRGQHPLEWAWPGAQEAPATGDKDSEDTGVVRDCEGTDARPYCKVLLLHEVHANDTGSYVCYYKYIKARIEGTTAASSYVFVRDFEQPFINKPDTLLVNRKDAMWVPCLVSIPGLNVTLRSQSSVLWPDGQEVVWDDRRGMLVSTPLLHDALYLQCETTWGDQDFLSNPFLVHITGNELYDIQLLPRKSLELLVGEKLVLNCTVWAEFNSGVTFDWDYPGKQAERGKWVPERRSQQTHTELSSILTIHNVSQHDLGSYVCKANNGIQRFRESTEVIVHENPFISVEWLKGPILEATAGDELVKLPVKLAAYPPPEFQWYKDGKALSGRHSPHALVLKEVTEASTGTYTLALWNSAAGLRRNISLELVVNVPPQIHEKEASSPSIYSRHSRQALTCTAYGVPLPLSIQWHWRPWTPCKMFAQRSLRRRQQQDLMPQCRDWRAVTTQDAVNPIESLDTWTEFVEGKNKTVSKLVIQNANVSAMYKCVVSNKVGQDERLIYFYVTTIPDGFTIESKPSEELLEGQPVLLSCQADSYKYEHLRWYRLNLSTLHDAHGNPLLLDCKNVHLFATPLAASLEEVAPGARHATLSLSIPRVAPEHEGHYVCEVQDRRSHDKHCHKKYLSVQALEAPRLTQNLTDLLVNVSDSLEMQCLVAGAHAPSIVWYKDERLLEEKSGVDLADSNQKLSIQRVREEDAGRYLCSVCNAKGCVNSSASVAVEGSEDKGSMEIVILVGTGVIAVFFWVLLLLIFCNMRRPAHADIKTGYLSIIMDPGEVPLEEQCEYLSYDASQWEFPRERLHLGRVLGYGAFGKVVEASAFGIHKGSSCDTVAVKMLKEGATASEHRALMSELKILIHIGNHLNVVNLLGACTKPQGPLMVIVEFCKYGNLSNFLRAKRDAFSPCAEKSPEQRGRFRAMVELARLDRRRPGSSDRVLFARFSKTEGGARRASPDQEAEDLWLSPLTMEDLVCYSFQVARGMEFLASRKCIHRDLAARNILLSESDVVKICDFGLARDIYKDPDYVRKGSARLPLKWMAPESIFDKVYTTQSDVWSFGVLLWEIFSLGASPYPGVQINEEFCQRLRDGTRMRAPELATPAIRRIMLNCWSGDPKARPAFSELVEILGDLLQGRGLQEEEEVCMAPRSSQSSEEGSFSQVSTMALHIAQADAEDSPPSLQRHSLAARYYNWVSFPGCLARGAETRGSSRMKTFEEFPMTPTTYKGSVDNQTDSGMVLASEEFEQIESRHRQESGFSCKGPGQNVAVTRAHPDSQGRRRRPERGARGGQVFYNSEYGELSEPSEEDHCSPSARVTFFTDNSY
Chain of Insulin receptor (Homo sapiens) (P06213 28-758 limits assumed): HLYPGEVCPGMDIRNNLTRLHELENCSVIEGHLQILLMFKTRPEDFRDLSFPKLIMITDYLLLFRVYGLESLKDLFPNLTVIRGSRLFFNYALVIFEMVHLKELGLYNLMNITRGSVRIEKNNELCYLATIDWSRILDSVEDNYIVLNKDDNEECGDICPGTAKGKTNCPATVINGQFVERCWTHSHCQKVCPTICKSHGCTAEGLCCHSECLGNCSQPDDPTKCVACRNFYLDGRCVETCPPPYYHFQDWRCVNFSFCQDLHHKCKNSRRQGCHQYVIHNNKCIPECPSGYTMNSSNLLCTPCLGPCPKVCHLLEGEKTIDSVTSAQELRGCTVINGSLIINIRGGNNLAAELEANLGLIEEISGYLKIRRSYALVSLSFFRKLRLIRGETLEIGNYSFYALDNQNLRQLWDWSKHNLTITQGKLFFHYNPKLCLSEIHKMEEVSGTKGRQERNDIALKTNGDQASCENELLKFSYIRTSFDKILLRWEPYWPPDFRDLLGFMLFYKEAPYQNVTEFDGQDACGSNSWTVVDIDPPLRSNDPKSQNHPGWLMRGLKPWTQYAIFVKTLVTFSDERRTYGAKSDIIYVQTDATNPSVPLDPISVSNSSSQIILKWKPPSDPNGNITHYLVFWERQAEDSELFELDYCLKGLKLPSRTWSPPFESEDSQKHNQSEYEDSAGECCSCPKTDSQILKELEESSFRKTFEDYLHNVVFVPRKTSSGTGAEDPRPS
Chain of Insulin receptor (Homo sapiens) (P06213 763-1382 limits assumed): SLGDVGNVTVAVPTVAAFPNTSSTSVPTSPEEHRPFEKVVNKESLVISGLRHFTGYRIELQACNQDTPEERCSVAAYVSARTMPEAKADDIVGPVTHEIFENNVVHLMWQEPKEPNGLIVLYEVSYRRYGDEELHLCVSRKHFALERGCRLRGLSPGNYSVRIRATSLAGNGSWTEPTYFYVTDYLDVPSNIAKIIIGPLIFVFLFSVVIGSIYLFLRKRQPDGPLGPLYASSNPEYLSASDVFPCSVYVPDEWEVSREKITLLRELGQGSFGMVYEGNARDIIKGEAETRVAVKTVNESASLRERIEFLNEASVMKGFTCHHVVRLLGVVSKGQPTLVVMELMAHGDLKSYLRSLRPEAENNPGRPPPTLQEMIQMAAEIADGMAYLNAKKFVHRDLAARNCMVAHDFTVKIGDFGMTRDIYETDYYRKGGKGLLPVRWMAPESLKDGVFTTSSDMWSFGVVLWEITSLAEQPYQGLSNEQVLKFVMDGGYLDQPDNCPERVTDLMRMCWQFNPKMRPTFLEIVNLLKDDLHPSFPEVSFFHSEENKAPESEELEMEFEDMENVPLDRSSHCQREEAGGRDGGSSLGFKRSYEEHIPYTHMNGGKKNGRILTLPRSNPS
Chain of Macrophage colony-stimulating factor 1 receptor (Homo sapiens) (P07333 whole entry): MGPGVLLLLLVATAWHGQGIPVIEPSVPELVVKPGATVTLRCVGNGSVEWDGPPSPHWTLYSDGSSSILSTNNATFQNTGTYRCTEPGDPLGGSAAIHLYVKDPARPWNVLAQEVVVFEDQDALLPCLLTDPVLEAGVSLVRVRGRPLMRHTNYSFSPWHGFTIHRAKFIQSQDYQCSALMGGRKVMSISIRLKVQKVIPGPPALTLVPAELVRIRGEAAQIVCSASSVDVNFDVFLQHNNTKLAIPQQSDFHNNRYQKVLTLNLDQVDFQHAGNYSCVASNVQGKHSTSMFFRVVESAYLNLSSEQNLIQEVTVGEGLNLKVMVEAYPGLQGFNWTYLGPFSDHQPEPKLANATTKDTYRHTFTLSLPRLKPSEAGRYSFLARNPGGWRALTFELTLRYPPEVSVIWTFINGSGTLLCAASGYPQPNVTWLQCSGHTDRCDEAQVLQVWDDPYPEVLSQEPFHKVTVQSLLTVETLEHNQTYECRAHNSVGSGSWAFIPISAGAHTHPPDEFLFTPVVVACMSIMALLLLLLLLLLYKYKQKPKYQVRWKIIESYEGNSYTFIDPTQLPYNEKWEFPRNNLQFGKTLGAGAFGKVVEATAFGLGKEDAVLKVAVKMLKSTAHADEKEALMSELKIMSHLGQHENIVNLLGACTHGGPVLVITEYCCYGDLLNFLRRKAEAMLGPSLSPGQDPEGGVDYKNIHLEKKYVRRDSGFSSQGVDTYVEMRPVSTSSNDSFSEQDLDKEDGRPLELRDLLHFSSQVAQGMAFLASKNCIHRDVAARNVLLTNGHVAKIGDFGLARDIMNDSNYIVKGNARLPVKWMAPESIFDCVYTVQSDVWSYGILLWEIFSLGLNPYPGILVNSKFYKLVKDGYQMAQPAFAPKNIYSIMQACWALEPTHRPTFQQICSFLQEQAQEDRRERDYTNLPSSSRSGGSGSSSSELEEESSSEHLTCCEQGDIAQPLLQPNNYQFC
Chain of Tyrosine-protein kinase Fyn (Homo sapiens) (P06241 2-537 limits assumed): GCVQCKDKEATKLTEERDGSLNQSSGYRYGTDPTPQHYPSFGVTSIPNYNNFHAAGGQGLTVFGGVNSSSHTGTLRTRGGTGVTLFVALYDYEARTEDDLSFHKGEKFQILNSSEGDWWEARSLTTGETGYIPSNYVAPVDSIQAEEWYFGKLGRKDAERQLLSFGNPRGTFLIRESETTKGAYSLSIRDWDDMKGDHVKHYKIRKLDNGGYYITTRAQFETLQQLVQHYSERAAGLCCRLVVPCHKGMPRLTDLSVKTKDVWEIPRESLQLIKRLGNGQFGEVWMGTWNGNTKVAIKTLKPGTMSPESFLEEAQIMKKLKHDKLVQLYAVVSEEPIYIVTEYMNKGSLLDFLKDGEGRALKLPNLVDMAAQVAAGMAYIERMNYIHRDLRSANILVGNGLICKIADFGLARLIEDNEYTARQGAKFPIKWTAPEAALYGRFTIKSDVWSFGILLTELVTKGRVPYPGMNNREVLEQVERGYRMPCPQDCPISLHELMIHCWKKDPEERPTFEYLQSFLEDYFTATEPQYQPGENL
Chain of Tyrosine-protein kinase HCK (Homo sapiens) (P08631 2-526 limits assumed): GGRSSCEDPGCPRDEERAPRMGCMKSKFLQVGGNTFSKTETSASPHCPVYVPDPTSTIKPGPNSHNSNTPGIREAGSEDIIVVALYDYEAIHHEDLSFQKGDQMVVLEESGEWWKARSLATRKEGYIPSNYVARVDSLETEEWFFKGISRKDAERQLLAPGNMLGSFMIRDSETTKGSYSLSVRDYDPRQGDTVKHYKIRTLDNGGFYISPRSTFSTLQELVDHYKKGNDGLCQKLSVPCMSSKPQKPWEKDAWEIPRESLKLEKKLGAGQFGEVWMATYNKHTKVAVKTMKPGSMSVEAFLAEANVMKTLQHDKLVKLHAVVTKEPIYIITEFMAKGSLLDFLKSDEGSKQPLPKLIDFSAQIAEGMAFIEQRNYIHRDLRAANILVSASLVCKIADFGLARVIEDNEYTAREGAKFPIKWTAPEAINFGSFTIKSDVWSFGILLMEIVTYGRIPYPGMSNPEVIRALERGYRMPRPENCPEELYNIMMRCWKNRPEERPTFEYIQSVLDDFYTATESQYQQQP

Take `CN(C)CCCn1c(-c2nonc2N)nc2cnccc21`: the inhibition in test [1] is 12.3%; in test [2], 3.73%; in [3] it was 4.15%; in test [4] it was 8.12%; in test [5] it was -1.23%; in test [6], 15.4%. The inhibition in test [7] turned out to be 15.3%; in test [8] it was 2.34%; in test [9], 1.06%; in [10] it was 2.62%; in test [11], 1.87%; in test [12], 5.43%. The inhibition in test [13] came out at 6.49%; in test [14] it was 10.2%; in [15], 9.74%; in test [16], 7.05%; in test [17], 4.75%; in [18], 2.59%. Further, the inhibition in test [19] was 4.16%; in test [20] it was 1.43%.
`CN1CCN(C(=O)c2ccc(NC(=O)Nc3ccc(N(C)c4ccnc(Nc5ccc(CS(C)(=O)=O)cc5)n4)cc3)cc2)CC1`: the inhibition was 30.1% in test [1]; 2.98% in test [2]; 3.2% in [3]; 2.87% in [4]; 25.1% in [5]; 8.95% in test [6]. Moreover, the inhibition in test [7] is 37.5%; in test [8], 87.7%; in test [9], 81.2%; in [10], 0.29%; in [11] it was 8.13%; in test [12], 3.98%. Moreover, the inhibition in test [13] was 22.7%; in test [14] it was 3.48%; in [15], 6.42%; in test [16], 4.81%; in test [17] it was 10.6%; in test [18] it was -0.19%. The inhibition in test [19] amounted to 2.44%; in test [20] it was 6.56%.
Take `OCc1ccc(-c2nc(-c3ccccn3)c(-c3ccc4c(c3)OCO4)[nH]2)cc1`: the inhibition in test [1] was 2.88%; in [2], 3.56%; in test [3], 4.3%; in [4], 7.41%; in [5], -0.9%; in [6], 1.47%. Further, the inhibition was -0.57% in test [7]; 3.57% in test [8]; 4.35% in test [9]; 2.25% in test [10]; 5.01% in [11]; 9.2% in [12]. For the same molecule, the inhibition in test [13] is 9.7%; in test [14], 1.56%; in [15], 4.7%; in test [16], 3.33%; in test [17] it was 2.79%; in [18], 4.43%. Besides, the inhibition in [19] was 1.6%; in [20] it was 1.59%.
Take `CCS(=O)(=O)c1ccc(OC)c(Nc2ncc(-c3cccc(OC)c3)o2)c1`: the inhibition in [1] amounted to 4.07%; in test [2], 4.39%; in test [3] it was 1.04%; in [4], 2.75%; in test [5], 78.5%; in test [6], 27.6%. In addition, the inhibition turned out to be 77.8% in test [7]; 26.4% in test [8]; 71.9% in test [9]; 27.6% in [10]; 76.5% in [11]; 21.1% in [12]. For the same molecule, the inhibition in test [13] came to 67.2%; in test [14], 2.1%; in test [15] it was 4.95%; in test [16], 0.3%; in test [17], 5.78%; in test [18], 3.08%. The inhibition worked out at 3.36% in test [19] and 1.61% in test [20].

The inhibition is the drop in the measured response relative to a control, in per cent.
